In PubChem BioAssay (NCATS):
Active and inactive are the calls of the source. Calls follow the shape of the dose curve; as a rule, active = well fitted activation curve with a large enough effect; inconclusive = small, poorly fitted or top-dose-only effect; inactive = flat fitted curve, though single readings scatter.

assay: Confirmation and Secondary Assay for Modulators of Hemoglobin Beta Chain Splicing at IVS2 705 locus (AID 930); details: HeLa EGFP-705 splicing reporter, GFP fluorescence, 48 h; series mostly up to 46.1 µM
Excerpt: NIH Chemical Genomics Center [NCGC] NIH Molecular Libraries Screening Centers Network [MLSCN] MLSCN Grant: 1 X01 MH080684-01 PI Name: Dr. Ryszard Kole NCGC Assay Overview: Modulation of Alternative Splicing as Therapy Abnormal splicing is associated with a number of diseases, including cancer and genetic diseases such as cystic fibrosis, muscular dystrophy and beta-thalassemia. Alteration of disease associated splicing patterns provides a promising target for treatment. […] Mutations in the second intron of the b-globin gene at positions 654 or 705 are clinically relevant and cause mis-splicing which results in an out of frame gene product. […] EGFP-705 HeLa Cells as screen system. HeLa cell lines were stably transfected with a construct in which the EGFP (enhanced green fluorescent protein) cDNA was interrupted by the second intron of the beta-globin gene (IVS2-705). The ISV2 intron contains mutations which cause mis-splicing of EGFP and premature termination of EGFP which results in a nonfluorescent protein product. […] Expression of the transgene was driven by the CMV promoter. We concluded that a low molecular weight compound, which restored correct splicing of intron 2 would also generate functional EGFP protein, resulting in a fluorescent signal. Thus, the HeLa cells that express the EGFP-705 construct can be used for validation of splice site specificity of compounds identified in primary screening of the ISV2 654 construct.
NCGC Assay Protocol Summary: Confirmatory Screening. Freshly thawed HeLa EGFP-705 cells were seeded in 5 ul of optimem media (Invitrogen) containing 2 % fetal calf serum (Hyclone) and 1x penicillin/streptomycin (Invitrogen) at a concentration of 500 cells per well in 1536-well plates. Cells were incubated overnight at 37C in 5% CO2. The next day, cells were treated with DMSO, 500 nM antisense ISV2 654 PNA control oligo, or library compound and allowed to grow at 37C in 5% CO2 for 2 days. The PNA oligo blocked the mutation site in the intron and allowed proper (wild type) splicing to occur, resulting in full length EGFP expression and also allowed for optimization of the assay parameters. Plates were read in the Acumen Explorer (TTP Labtech) using 488 nm laser excitation and 500-520 nm emission PMT filter in a 1 x 8 uM capture mode. Fluorescnet objects ranging in size from 5 to 250 uM were measured and the total peak GFP intensity for each well was used for data analysis. Keywords: Thalassemia, beta-thalassemia, beta-globin, EGFP, ISV2 654, ISV2 705, SSO, PNA, antisense, splicing, MLSMR, MLSCN, NIH Roadmap, qHTS, NCGC

Potency, inactive:
CC1(C)OC2CC3C4CCC5=CC(=O)CCC5(C)C4(F)C(O)CC3(C)[C@]2(C(=O)CCl)O1 (stereo not given in full), NCC1O[C@@H](OC2C(N)C[C@H](N)[C@@H](O[C@H]3OC(CO)C(O)C(N)C3O)C2O)C(N)C(O)C1O (stereo not given in full), COc1cc(C(=O)OC2CC[C@]3(C)C4CCC5[C@]6(O)CC(O)[C@]7(O)C(CN8CC(C)CCC8[C@]7(C)O)[C@]6(O)C[C@@]53O[C@]24O)cc(OC)c1OC (stereo not given in full), CCCCCC1C(=O)CCC1CC(=O)O (stereo not given), C=C(C)C1CC=C(CO)CC1 (stereo not given), COC1C(O)CC(=O)OC(C)C/C=C/C=C/[C@@H](OC2CCC(N(C)C)C(C)O2)C(C)C[C@@H](CC=O)[C@@H]1O[C@H]1OC(C)[C@H](O[C@@H]2C[C@@](C)(O)C(O)C(C)O2)C(N(C)C)C1O (stereo not given in full), Cc1cn(C2CCC(CO)O2)c(=O)[nH]c1=O (stereo not given), COC1CC(O[C@H]2/C(C)=C/CC3CC(C[C@]4(CCC(C)C(C5CCCCC5)O4)O3)OC(=O)[C@H]3C=C(C)/C(=N/O)C4OC/C(=C\C=C\[C@@H]2C)[C@@]43O)OC(C)C1O (stereo not given in full), COc1cc2c(cc1OC)Cc1cc(OC)c(OC)cc1Cc1cc(OC)c(OC)cc1C2, CC1(C)C(O)C=C[C@@]2(C)C1CC(=O)O[C@@]1(C)C3=CC(=O)OC(c4ccoc4)[C@]3(C)CCC21 (stereo not given in full), CN(C)c1ccc(-c2nccc(NCc3ccccc3)n2)cc1, COc1ccc(C(C)C(=O)c2ccc(O)cc2O)cc1 (stereo not given), CC1(O)CC2C(CC1O)C2(C)C (stereo not given), CCC(/C=C/C(C)C1CCC2C3CCC4=CC(=O)CC[C@@]4(C)C3CC[C@@]12C)C(C)C (stereo not given in full), O=c1cc(-c2cccc(O)c2)oc2ccc(O)cc12, C/C=C1\C2C=C(C)C[C@@]1(N)c1ccc(=O)[nH]c1C2, CC(=O)OC1CC2C(C)(C)C(=O)CC[C@]2(C)C2CC[C@@]3(C)C(c4ccoc4)OC(=O)C4OC43[C@]12C (stereo not given in full), CC(CCC(=O)O)C1CCC2C3CC[C@@H]4CCCC[C@@]4(C)C3CC[C@@]12C (stereo not given in full), CC(=O)OCCC(C)CCC=C(C)C (stereo not given), Cc1c(S(=O)(=O)O)oc2c1C(=O)C(=O)c1c-2ccc2c1CCCC2(C)C, Cc1cn(C2CC(N=[N+]=[N-])C(CO)O2)c(=O)[nH]c1=O (stereo not given), CC12CCC3C(CC3(C)C)C(C)(CCC1=O)O2 (stereo not given), COc1ccc(-c2cc(=O)c3c(O)c(OC)c(OC)c(OC)c3o2)cc1OC, COc1cccc(-c2nc(NCCc3c[nH]c4ccc(OC)cc34)c3ccccc3n2)c1, CC(=O)OC1CC2C(C)(C)C(O)CC[C@@]2(C)C2CC[C@@]3(C)C(c4ccoc4)OC(=O)C4O[C@@]43[C@]12C (stereo not given in full), CC(C)C1=CC2=CC[C@@H]3[C@](C)(CO)CCC[C@]3(C)C2CC1 (stereo not given in full), CON, C=C1C(=O)OC2CC1C(OC(C)=O)CC(C)=CCCC(C)=CCC[C@@]2(C)O (stereo not given in full), COC(=O)CC1C(C)(C)C(OC(C)=O)C2[C@H](OC(C)=O)[C@]34O[C@]2(O)[C@]1(C)C3CC[C@]1(C)C4=CC(=O)OC1c1ccoc1 (stereo not given in full), Cc1cc(O)cc(O)c1C(=O)O, COC(=O)c1c(C)cc(OC)cc1O, COc1ccc(C2CC(=O)c3c(O)cc(O[C@H]4OC(COC5OC(C)C(O)C(O)[C@@H]5O)C(O)C(O)C4O)cc3O2)cc1O (stereo not given in full), CCCCC(=O)Oc1ccccc1C(=O)O, CC(C)C1=CC2=CCC3[C@@](C)(CCC[C@@]3(C)C(=O)O)C2CC1 (stereo not given in full), O=c1cc(-c2ccccc2)oc2cc(O)c(O)cc12, COc1ccc(-c2cc(=O)c3c(O)cc(O[C@@H]4OC(COC5OC(C)C(O)C(O)[C@@H]5O)C(O)C(O)C4O)cc3o2)cc1 (stereo not given in full), COc1cc(OC)c2c(=O)c(O)c(-c3ccc(OC)c(OC)c3)oc2c1, CCN1CCN(C(=O)NC(C(=O)NC2C(=O)N3C2SC(C)(C)C3C(=O)O)c2ccccc2)C(=O)C1=O (stereo not given), COc1c(O)cc2c(c1O)C1OC(CO)C(O)[C@H](O)[C@H]1OC2=O (stereo not given in full), CO[C@@]1(NC(=O)CSCC#N)C(=O)N2C(C(=O)O)=C(CSc3nnnn3C)CSC21 (stereo not given in full)
